Most compounds without a hit are left out; they make up all but 10% or so of the library.
HP1b chromo inh: HTS for Inhibitors of HP1-beta Chromodomain Interactions with Methylated Histone Tails; AlphaScreen HP1-beta / biotin-H3K9me3 peptide binding; Potency, µM (top dose mostly 114 µM), for inactives: top-dose activity change, negative = inhibition, actives largely listed as inhibitors; Chromobox protein homolog 1 (Homo sapiens), P83916; hit rate 0.56% among 390,000; AID 540317, 2011; note: nearly all actives have a fitted effect of over 70% in size
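HP1-beta protein (50 nM final) preincubated 30 min at room temperature with biotinylated H3(1-18)K9me3 peptide (50 nM) in PBS pH 7.4, 0.01% Tween-20, then compound added for 30 min. AlphaScreen streptavidin donor/nickel chelate acceptor beads (10 ug/mL final), 30 min dark, luminescence read.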
G9a inh: qHTS Assay for Inhibitors of Histone Lysine Methyltransferase G9a | Histone-lysine N-methyltransferase EHMT2 (Homo sapiens), Q96KQ7 | G9a H3K9 monomethylation, AlphaScreen, 2 h | Potency, µM (series often up to 102 µM), for the others: at the top dose activity, negative = inhibition, hits mostly inhibitors | hit rate 8.8% among 350,000; note: % is set by controls: 0 for no effect and ±100 for the full control effect; nearly all actives have a fitted effect of over 75% in size
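Compounds were preincubated with 20 nM G9a for 15 min, after which biotinylated H3K9 peptide (500 nM) and SAM (20 uM) started a 2 h room-temperature reaction. Monomethylated product was quantified by antibody-based AlphaScreen chemiluminescence.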
BAZ2B block: qHTS Assay for Inhibitors of BAZ2B; AlphaScreen BAZ2B-H3K14Ac peptide displacement; Potency, µM (doses to about 114 µM), inactives show top-dose activity change, negative = inhibition, actives largely listed as inhibitors; hit rate 4.4% among 360,000; AID 504333, 2011; note: % is set by controls: 0 for no effect and ±100 for the full control effect; nearly all actives have a fitted effect of over 60% in size
Target sequence (Q9UIF8 whole entry, looked up): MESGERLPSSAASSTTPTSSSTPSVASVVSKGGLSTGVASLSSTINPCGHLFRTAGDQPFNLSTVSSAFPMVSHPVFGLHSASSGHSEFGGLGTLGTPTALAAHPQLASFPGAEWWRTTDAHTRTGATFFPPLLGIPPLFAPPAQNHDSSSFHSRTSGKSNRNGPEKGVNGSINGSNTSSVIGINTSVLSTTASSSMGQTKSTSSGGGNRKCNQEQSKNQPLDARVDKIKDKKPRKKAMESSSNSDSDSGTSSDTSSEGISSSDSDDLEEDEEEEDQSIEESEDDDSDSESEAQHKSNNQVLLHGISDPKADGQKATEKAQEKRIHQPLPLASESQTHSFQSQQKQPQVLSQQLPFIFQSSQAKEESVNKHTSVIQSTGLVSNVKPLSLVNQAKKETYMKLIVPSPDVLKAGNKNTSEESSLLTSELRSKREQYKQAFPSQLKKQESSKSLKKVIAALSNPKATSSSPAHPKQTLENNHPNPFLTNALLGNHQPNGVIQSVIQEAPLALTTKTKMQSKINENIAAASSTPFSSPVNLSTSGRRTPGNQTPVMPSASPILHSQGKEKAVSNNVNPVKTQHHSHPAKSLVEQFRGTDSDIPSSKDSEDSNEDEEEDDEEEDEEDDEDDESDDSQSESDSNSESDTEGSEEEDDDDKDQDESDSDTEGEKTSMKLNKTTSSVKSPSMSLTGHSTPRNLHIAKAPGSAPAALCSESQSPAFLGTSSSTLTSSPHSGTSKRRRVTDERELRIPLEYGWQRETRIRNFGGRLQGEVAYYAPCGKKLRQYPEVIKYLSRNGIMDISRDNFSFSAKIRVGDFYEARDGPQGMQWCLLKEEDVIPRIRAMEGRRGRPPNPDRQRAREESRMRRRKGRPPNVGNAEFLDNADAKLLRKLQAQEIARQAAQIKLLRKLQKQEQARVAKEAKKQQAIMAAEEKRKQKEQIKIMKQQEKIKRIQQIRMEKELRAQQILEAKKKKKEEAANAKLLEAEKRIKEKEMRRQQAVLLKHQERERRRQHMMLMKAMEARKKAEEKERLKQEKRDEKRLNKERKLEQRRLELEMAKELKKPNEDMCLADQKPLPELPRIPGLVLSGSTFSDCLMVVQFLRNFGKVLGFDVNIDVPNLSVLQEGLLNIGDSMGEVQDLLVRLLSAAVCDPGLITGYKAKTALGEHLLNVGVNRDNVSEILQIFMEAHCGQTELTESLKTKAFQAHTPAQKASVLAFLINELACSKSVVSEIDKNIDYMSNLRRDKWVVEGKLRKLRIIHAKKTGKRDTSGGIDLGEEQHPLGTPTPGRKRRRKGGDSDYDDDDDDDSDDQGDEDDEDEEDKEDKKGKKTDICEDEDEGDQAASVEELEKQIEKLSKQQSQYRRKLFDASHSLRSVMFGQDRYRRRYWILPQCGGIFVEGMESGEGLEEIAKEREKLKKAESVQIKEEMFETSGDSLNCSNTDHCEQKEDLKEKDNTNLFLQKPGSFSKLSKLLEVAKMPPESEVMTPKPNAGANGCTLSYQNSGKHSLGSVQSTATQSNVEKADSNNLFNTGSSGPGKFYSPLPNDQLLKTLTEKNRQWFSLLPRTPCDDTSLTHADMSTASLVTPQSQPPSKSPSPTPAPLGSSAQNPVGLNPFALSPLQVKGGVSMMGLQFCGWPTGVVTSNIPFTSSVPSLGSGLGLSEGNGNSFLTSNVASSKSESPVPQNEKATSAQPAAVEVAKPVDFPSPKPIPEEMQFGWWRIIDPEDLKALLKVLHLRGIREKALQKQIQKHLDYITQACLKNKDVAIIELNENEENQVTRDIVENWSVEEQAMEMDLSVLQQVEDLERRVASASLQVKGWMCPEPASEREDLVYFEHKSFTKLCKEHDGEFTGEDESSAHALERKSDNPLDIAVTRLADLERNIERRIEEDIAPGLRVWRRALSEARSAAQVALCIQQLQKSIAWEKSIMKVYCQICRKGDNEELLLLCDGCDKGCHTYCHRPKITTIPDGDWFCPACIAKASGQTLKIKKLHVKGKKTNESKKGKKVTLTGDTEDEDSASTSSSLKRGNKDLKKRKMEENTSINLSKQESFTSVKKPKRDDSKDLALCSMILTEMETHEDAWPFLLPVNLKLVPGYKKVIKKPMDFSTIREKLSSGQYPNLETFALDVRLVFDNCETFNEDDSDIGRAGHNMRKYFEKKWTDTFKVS
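AlphaScreen luminescence quantifies BAZ2B engagement of H3K14Ac peptide; the protein and biotinylated peptide are both at 50 nM final, buffer PBS pH 7.4 with 0.01% Tween-20, all steps at room temperature.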
GLS inh: qHTS for Inhibitors of Glutaminase (GLS). Glutaminase kidney isoform, mitochondrial (Homo sapiens), O94925. Potency, µM (highest dose often 45.5 µM), for inactives: top-dose activity change, negative = inhibition, most hits filed as inhibitors. GLS enzymatic activity, qHTS titration. hit rate 0.21% among 410,000. AID 624170, 2012; note: % is set by controls: 0 for no effect and ±100 for the full control effect
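Glutamate formation by hKGA was monitored fluorometrically using coupled glutamate oxidase, HRP and Amplex Red. Substrate was added as 1 mM L-glutamine solution; incubation was 30 min at RT after an initial read.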
JMJD2A Tudor inh: qHTS Assay for Inhibitors of JMJD2A-Tudor Domain. Lysine-specific demethylase 4A (Homo sapiens), O75164. Potency, µM (titrated, usually from 114 µM), inactives show at the top dose activity change, negative = inhibition, actives largely listed as inhibitors. AlphaScreen JMJD2A-Tudor / H3K4me3 peptide binding. AID 504339, 2011. hit rate 4.4% among 390,000; note: % is set by controls: 0 for no effect and ±100 for the full control effect; nearly all actives have a fitted effect of over 50% in size
* marks the source's active call; other numbers are inactive results; ? = inconclusive; . = no result given; [ ] = another dose, or the depositor's remark. Calls come from the whole dose curve; as a rule, active = well fitted curve in the direction sought with a large enough effect; inconclusive = small, poorly fitted or top-dose-only effect, or another doubt; inactive = no such curve, though single readings can be large; an effect the other way counts as inactive or inconclusive. Potency is the fitted concentration of half-maximal effect.

SMILES | HP1b chromo inh | G9a inh | BAZ2B block | GLS inh | JMJD2A Tudor inh
Cc1cccnc1NC(=S)NC(=O)c1cccs1 | -13% | ? | -28% | 30% | 22µM*
CC(C)C1C(=O)NC(=S)N1S(=O)(=O)c1ccc(C(C)(C)C)cc1 (configuration not stated) | -10% | 3.2µM* | -7% | 4% | -12%
O=C(O)CCc1ccc(-c2ccc(F)cc2)n1Cc1ccco1 | 1% | 9%[12.7 µM] | -37% | -1% | ?
O=C(CN1C(=O)/C(=C/c2ccc(C(F)(F)F)cc2)Sc2ccccc21)NCCCN1CCOCC1 | 22% | -7%[59 µM] | -29% | -5% | -19%
CC(C)N1CCN(Cc2ccncc2)CC1CCO (configuration not stated) | 42% | . | -2% | 1% | -13%
COc1ccccc1NC(=O)CN1CCN(c2ccccc2OC)CC1 | 34% | -32% | -17% | 7% | -20%
CCOc1ccccc1N1CCN(S(=O)(=O)c2ccc(Cl)s2)CC1 | 51% | -13%[59 µM] | 10% | -1% | 0%
O=C(Cc1ccc([N+](=O)[O-])cc1)N1CCCCCC1 | 31% | -2% | . | -7% | -11%[57.1 µM]
O=C(N=Nc1c(O)[nH]c2ccccc12)c1cc(-c2cccs2)[nH]n1 | 13% | . | 50µM* | 2% | -31%
N#C/C(=C/c1ccc(OC(=O)c2ccc(Br)s2)cc1)c1nc2ccccc2[nH]1 | -7% | . | . | -24% | -32%
CSc1nnc(NC(=O)c2ccc(S(=O)(=O)N3CCOCC3)cc2)s1 | 56% | 10µM* | -4% | 3% | 5%
CC(C)(C)c1cc[n+](-c2[nH]c(=O)sc2/C=N/NC([S-])=Nc2ccccc2)cc1 | -15% | 14µM* | -31% | 2% | -30%
COC(=O)c1ccc(NC(=O)c2c(NCc3ccc(OC)c(OC)c3)sc3c2CCCC3)cc1 | -8% | ? | -39% | -30% | ?
NS(=O)(=O)c1ccc(NN=C2CCCCC2)c([N+](=O)[O-])c1 | -35% | 8%[59 µM] | ? | -2% | ?
O=C(O)c1cccc2c1C(=O)c1ccc(-c3ccc(Cl)c(C(F)(F)F)c3)cc1S2(=O)=O | 15% | 16%[2.33 µM] | ? | -4% | 79µM*
O=C(Nc1cccc(F)c1)C1CCCN1C(=O)OCc1ccccc1 (configuration not stated) | 50% | -21% | -30% | -3% | -11%
COC(=O)C1=C(CSc2nc3ccccc3s2)NC(=O)NC1c1ccc(F)cc1 (configuration not stated) | -4% | 40µM* | 5% | ? | -10%
C=CCn1c(O)c(C=Nc2ccccc2)sc1=S | 35% | 50µM* | -18% | 1% | -12%
Cc1cc(Br)ccc1SCC(=O)OCC(=O)NC(C)c1ccccc1 (configuration not stated) | 81% | 40µM* | -4% | 5% | 12%[57.1 µM]
NC(=S)N/N=C/c1ccccc1[N+](=O)[O-] | ? | . | -10% | 7% | -12%
Cc1nc2cc(C(=O)OCC(=O)NC34CC5CC(CC(C5)C3)C4)ccc2n1-c1ccccc1 | -3% | -10%[59 µM] | ? | -1% | -28%
O=P(c1ccccc1)(c1ccccc1)c1nc(-c2ccccc2)oc1N1CCOCC1 | -3% | 0%[59 µM] | ? | 0% | -20%
CCOc1nc(Nc2ccc(OC)c(Cl)c2)nc(N2CCN(c3ccc(OC)cc3)CC2)n1 | ? | 11µM* | 11µM* | 1% | 35µM*
CN(CCOc1ccc(Cl)c(Cl)c1)Cc1ccccc1 | -23% | . | ? | -11% | 20µM*
O=C(COC(=O)c1c2c(nc3ccccc13)/C(=C/c1ccco1)CC2)NC1CCCC1 | ? | 3.5µM* | 10µM* | 18µM* | ?
SMILES | HP1b chromo inh | G9a inh | BAZ2B block | GLS inh | JMJD2A Tudor inh
Cc1ncc(C[n+]2csc(CCOC(=O)CC3C4CC5CC(C4)CC3C5)c2C)c(N)n1 (configuration not stated) | 73% | 50µM* | -29% | 11% | -8%[57.1 µM]
CCCOc1ccc(N2C(=O)C3ON(c4ccccc4)C(CCC)C3C2=O)cc1 (configuration not stated) | 51% | 40µM* | -1% | 4% | 7%[57.1 µM]
Cc1cc(C)c(Nc2nn3c(=O)c4cc5c(cc4nc3s2)OCO5)c(C)c1 | ? | 2.2µM* | -2% | -17% | -32%
Cc1ccc(C(=O)C2=C(O)C(=O)N(Cc3cccnc3)C2c2ccc(N(C)C)cc2)o1 (configuration not stated) | 7% | 35µM* | -33% | -4% | -30%
O=C(CNC(=O)c1cccs1)Nc1ccncc1 | 7% | -43% | -1% | -3% | -22%
CC1Sc2ccc(C(=O)O)cc2NC1=O (configuration not stated) | 27% | -42% | -7% | 12% | -9%[57.1 µM]
CCN(C(=O)COC(=O)c1ccc2ccccc2c1)c1c(N)n(Cc2ccccc2)c(=O)[nH]c1=O | 11% | 22%[12.7 µM] | 0% | -3% | -15%
O=C(c1ccco1)N1CCN(c2nc3c(Cl)cccc3s2)CC1 | 13% | -11%[59 µM] | -37% | -12% | -16%
O=C(Nc1cc([N+](=O)[O-])ccc1N1CCCC1)c1ccco1 | 5% | 50µM* | -11% | -8% | -16%
Cc1ccc(S(=O)(=O)NC(CC(=O)NCC2CCCO2)c2ccco2)cc1 (configuration not stated) | 7% | -32% | -5% | -6% | 4.5µM*
CC(C)(CCC(=S)N1CCOCC1)C1CCCCC1 | -20% | 8.9µM* | 2% | ? | 1%
O=C(O)CCc1ccc(-c2ccc(Br)cc2)n1Cc1ccco1 | -16% | ? | 50µM* | -13% | 79µM*
CC1=CC(c2ccccc2)n2nc(NC(=O)CCCC(=O)O)nc2N1 (configuration not stated) | 7% | 5% | 50µM* | -16% | ?
CCN1CCN(S(=O)(=O)c2ccc(C(=O)Nc3ccccc3)cc2)CC1 | 31% | 83% | 1% | -6% | -10%
Cc1ccc(NC(=O)C2CCN(S(=O)(=O)c3cc([N+](=O)[O-])ccc3Cl)CC2)nc1 | -17% | . | . | -7% | 45µM*
O=C(Cn1c(=O)n(CC2CCCO2)c(=O)c2ccccc21)c1ccccc1 (configuration not stated) | 30% | 12%[12.7 µM] | -2% | -3% | -3%
COc1cccc(N2CCN(C(=S)Nc3ccc(F)cc3)CC2)c1 | 10% | . | 13% | -9% | -15%

Screening results: PubChem, National Center for Advancing Translational Sciences (NCATS)
